Screening results from PubChem.
p53null 32C kill: p53 null cell cytotoxicity, permissive temperature; H1299-neo p53 null cells, ATP luminescence, 24 h, 32C; Potency, µM (doses to about 46.1 µM), actives largely listed as cytotoxic; 55,000 compounds, 0.62% hits; AID 903; also: nearly all actives have a fitted effect of over 55% in size
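AC50 values derive from Hill modelling of qHTS concentration-response data (up to 46 uM) in H1299-neo cells. Cells were treated 24 h at 32C following overnight attachment at 37C; viability was read as cellular ATP.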
OvCa metastasis: blocks SKOV3ip1 adhesion and invasion in omental model; 46,000 compounds, 0.1% hits; AID 1963576; SKOV3ip1-GFP adhesion/invasion on 3D omental model, fluorescence; Potency, µM (series often up to 45.8 µM), hits mostly inhibitors; also: nearly all actives have a fitted effect of over 65% in size
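Primary human omental fibroblast/mesothelial 3D culture pre-formed 48 h. SKOV3ip1-GFP cells added with compounds (0.36-46 umol/L), incubated 2 h RT/16 h 37 C, fixed; GFP cells quantified at 488/509 nm.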
pS6 MEF inh: inhibitors of mTORC1 signaling in Tsc2-/- p53-/- MEF cells; Tsc2-/- p53-/- MEF, phospho-rpS6 immunofluorescence/PI, 24 h; Potency, µM (top dose mostly 38.3 µM), hits mostly inhibitors; 44,000 compounds, 0.78% hits; AID 493208; also: nearly all actives have a fitted effect of over 50% in size
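Immunofluorescence of rpS6 phosphorylation in Tsc2-/-, p53-/- MEFs after 24 h compound exposure, normalized to propidium iodide signal. Activity is expressed as % positive cells, thresholded with 7.5 nM rapamycin.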
p53null 39C tox: selectivity test: cytotoxicity in p53 null cells, nonpermissive temperature | 55,000 compounds, 0.97% hits | Potency, µM (top dose mostly 46.1 µM), hits mostly cytotoxic | H1299 p53-null (neo) cells, 39C, ATPlite viability, 24 h; also: nearly all actives have a fitted effect of over 50% in size
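ATP-luminescence viability readout (ATPlite, 20 min RT) after 24 hr compound treatment at 39C of H1299-neo or H1299-p53A138V cells; titration up to 46 uM; normalized to DMSO and 100 uM tamoxifen; Hill-fit AC50.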
PMP22 txn prim: modulates PMP22 transcription in S16 Schwann cells | S16 Pmp22-F2sN Schwann cells, FLuc/NLuc coincidence luminescence, 24 h | Potency, µM (top dose mostly 57.5 µM), usual class: inhibitors | 43,000 compounds, 2% hits; active = clear falling dose curves in both reporters; inconclusive = both reporters move, but less clearly or upward; inactive = either reporter flat; the % is the NLuc reporter signal
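Reporter cells (S16 Pmp22-F2sN, 500–1,000 per well) exposed to compounds for 24 h, 37C, 5% CO2; lysis with FLuc read after 10 min, then Stop&Glo and NLuc read after 10 min.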
S16 viability: toxic to S16 Pmp22-F2sN Schwann cells | S16 Pmp22-F2sN Schwann cells (luciferase reporters placed in the Pmp22 gene) viability, CellTiter-Glo, 24 h | Potency, µM (top dose mostly 57.5 µM), most hits filed as cytotoxic | 43,000 compounds, 0.48% hits | AID 1508642; also: nearly all actives have a fitted effect of over 65% in size
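Seed 500-1,000 S16 Pmp22-F2sN cells per well in phenol-red-free DMEM with 10% heat-inactivated FBS; pin-add 23 nL compound; incubate 24 h at 37C; add CellTiter-Glo, wait 15 min protected from light; read luminescence.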
Hits are given with their value; 0 = inactive; ? = inconclusive; - = not tested or not shown; [ ] = another dose, or the depositor's remark. In the library only some 3.1% were active in any assay of this set; here they are far more common. Unless noted, calls follow the shape of the dose curve; as a rule, active = well fitted curve in the direction sought with a large enough effect; inconclusive = small, poorly fitted or top-dose-only effect, or another doubt; inactive = no such curve, though single readings can be large; an effect the other way counts as inactive or inconclusive.

SMILES | p53null 32C kill | OvCa metastasis | pS6 MEF inh | p53null 39C tox | PMP22 txn prim | S16 viability
CCOC(=O)c1cc2c(=O)n3ccccc3nc2n(Cc2ccco2)c1=NC(=O)c1ccc(C(C)(C)C)cc1 | 0 | 0 | 0 | 0 | ? | 0
O=C(Nc1cccc(Cl)c1)Nc1ncc(CCNc2ncnc3ccsc23)s1 | - | 0 | - | - | - | -
COc1ccc2oc(=O)c(-c3nc4ccc(C)cc4[nH]3)cc2c1 | 0 | 0 | 0 | 0 | ? | 0
CCC(C)NC(=O)c1ccc(-n2c(-c3ccccc3)cc3c2CCCC3)cc1 (stereo not given) | 0 | 0 | 0 | 0 | ? | 0
COc1cc(Nc2nc(SCC(=O)c3ccc(Cl)c(Cl)c3)nc3ccccc23)cc(OC)c1 | 0 | 0 | 12µM | 0 | ? | 0
C=CCN1C=CC(=C/C=C(/C#N)C(=O)OCC)C=C1 | 8.9µM | - | - | ? | - | -
CCN1CCN(CC(=O)Nc2ccc(-c3cccc4c(=O)cc(N5CCOCC5)oc34)c3sc4ccccc4c23)CC1 | - | 0 | - | - | - | -
COc1ccc(-c2nc3ccc(C4=NNC(=O)CC4C)cc3[nH]2)cc1 (stereo not given) | - | 0 | - | - | - | -
COC(=O)c1ccn(-c2nc(-c3ccc(Cl)cc3)cc(C(F)(F)F)n2)n1 | 0 | 0 | 0 | 0 | 0 | 0
COCCNC(=O)c1nn(-c2ccc(C)cc2)c(=O)c2c1c1ccccc1n2C | 0 | 0 | 0 | 0 | ? | ?
COc1ccc(NC(=O)CSc2nnc(NC(=O)NC3CCCCC3)s2)cc1OC | 13µM | 0 | 0 | 11µM | 0 | 0
Oc1ccc(OCc2ccccc2)cc1 | - | 0 | - | - | - | -
COc1ccc(-n2nc3c(N4CCCC(C(=O)NCc5ccc(C)cc5)C4)nnc(C)c3c2C)cc1 (stereo not given) | ? | 12.6µM | 0 | 0 | ? | ?
COc1ccc2c(c1)CCc1c(C(=O)Nc3ccccc3C(F)(F)F)noc1-2 | 0 | 0 | 0 | 0 | - | -
CCCn1c(=O)c2[nH]c(C34CC5CC3C[C@@H](C5)C4)nc2n(CCC)c1=O | - | 0 | - | - | - | -
O=C(c1cncc(Br)c1)N1CCC(N2CCCC2)CC1 | - | 0 | - | - | - | -
COc1ccc(CNC(=O)C2CCN(c3nnc(C)c4c(C)n(-c5ccc(C)cc5)nc34)CC2)cc1 | ? | ? | 0 | 12.6µM | ? | ?
Cc1ccc(-c2nnc(Nc3cccc(Br)c3)c3ccccc23)cc1S(=O)(=O)N1CCN(C)CC1 | 0 | 0 | 0 | 0 | ? | ?
O=C(Nc1cccc(C(F)(F)F)c1)Nc1ccc2snnc2c1 | 0 | 0 | 0 | ? | 9.5µM | ?
CSc1cccc(Nc2cc(C(=O)NCCc3ccc(Cl)cc3)c3ccccc3n2)c1 | 0 | 0 | 0 | ? | ? | 0
Cc1ccc(NC(=O)c2c(NC(=O)C(F)(F)F)sc3c2CCCCC3)cc1 | ? | 0 | 0 | ? | 10.4µM | ?
Cc1cccc(N2CCN(C(=O)Cn3c(C)c4cnn(-c5ccccc5)c(=O)c4c3C)CC2)c1C | 0 | 0 | 0 | 0 | 12µM | ?
O=C(Nc1nc2ccccc2n1CCOc1ccccc1Cl)c1ccccc1 | 0 | 0 | 0 | 0 | ? | 0
CCCCN1C(C(=O)c2ccccc2)=C(OC(=O)CC)c2ccccc2S1(=O)=O | 13µM | 0 | ? | ? | ? | 0
Cc1ccc(C)c(Nc2nn3c(=O)c4cc5c(cc4nc3s2)OCO5)c1 | 0 | 0 | 0 | 0 | 0 | 0
SMILES | p53null 32C kill | OvCa metastasis | pS6 MEF inh | p53null 39C tox | PMP22 txn prim | S16 viability
Cc1ccccc1NC(=O)c1c(NC(=O)C(F)(F)F)sc2c1CCCCC2 | ? | 0 | 0 | ? | 11.5µM | ?
CC(C)Sc1ncc(Cl)c(C(=O)Nc2nnc(C(C)C)s2)n1 | 0 | 0 | 0 | 0 | 0 | 0
O=C(Nc1ccc2oc(=O)ccc2c1)c1cc2ccccc2o1 | 0 | - | - | 0 | - | -
CN1CCC[C@H]1CCO[C@](C)(c1ccccc1)c1ccc(Cl)cc1 | - | 0 | - | - | - | -
Cc1nc(-c2cccc(NC(=O)Nc3ccc([N+](=O)[O-])cc3)c2)no1 | 0 | 0 | ? | 0 | ? | 28µM
O=C(Nc1ccccc1C(F)(F)F)c1noc2c1CCCCC2 | 10µM | 0 | 0 | 5.01µM | - | -
Cc1cc(N2CCN(C)CC2)nc2ccc(NC(=O)c3ccc(C(C)(C)C)cc3)cc12 | 25µM | ? | 5.8µM | 13µM | ? | ?
COc1ccc(OC)c(-c2cc(C(=O)Nc3cnn(Cc4ccc(Cl)cc4Cl)c3)no2)c1 | ? | ? | ? | 10µM | - | -
Cc1c(Cl)cccc1-c1ccc(/C=C(\C#N)c2nc3ccccc3[nH]2)o1 | ? | 0 | 0 | 10µM | ? | 0
O=C(Nc1noc2ccccc12)c1c(F)cccc1F | ? | 0 | 0 | 10µM | 0 | 0
CSc1ccc(C(=O)Nc2ccc(-c3nc4ccccc4s3)c(O)c2)cc1 | 0 | 0 | 0 | 0 | 0 | 0
Cc1oc(-c2ccc(Cl)cc2)nc1CS(=O)CC(=O)NCc1ccc(Cl)cc1 (stereo not given) | 0 | 0 | 0 | 0 | 0 | 0
CCN(CC)CCNC(=O)Nc1ccc2c(c1)N(Cc1ccccc1)C(=O)c1ccccc1S2 | 0 | ? | ? | 18µM | ? | ?
CC[C@H]1OC(=O)[C@H](C)[C@@H](O[C@H]2C[C@@](C)(OC)[C@@H](O)[C@H](C)O2)[C@H](C)[C@@H](O[C@@H]2O[C@H](C)C[C@H](N(C)C)[C@H]2O)[C@](C)(O)C[C@H](C)C(=NOCOCCOC)[C@H](C)[C@@H](O)[C@]1(C)O | - | 0 | - | - | - | -
CC(C)C[C@@H](N)[C@H](O)C(=O)N[C@H](C(=O)N[C@H](C(=O)N[C@@H](CC(=O)O)C(=O)O)C(C)C)C(C)C | - | 0 | - | - | - | -
CNC1CCC(N(Cc2cccc(-c3ccncc3)c2)C(=O)c2sc3c(F)ccc(F)c3c2Cl)CC1 (stereo not given) | - | 0 | - | - | - | -
O=C(Nc1ccc2oc(-c3cc(Br)ccc3Cl)nc2c1)c1cc2ccccc2o1 | 0[9.22 µM] | ? | 4.1µM | ? | ? | ?
CCCOc1ccc(C(=O)Nc2cccc(NC(=O)c3ccc(Cl)cc3Cl)c2)cc1 | ? | ? | 0 | ? | ? | 14µM
Cc1ccc(S(=O)(=O)Nc2cccc(-c3ccc(N4CCCCC4)nn3)c2)s1 | 12.6µM | 0 | 0 | 12.6µM | 0 | 0
C[C@@H]1CN(CC(=O)Nc2ccc3c(c2)Cc2cccc(-c4cc(=O)cc(N5CCOCC5)o4)c2S3)C[C@H](C)O1 | - | 0 | - | - | - | -
CCCCN(C)CCNC(=O)c1cc(-c2ccc(Cl)s2)nc2ccccc12 | 0 | 0 | ? | 13µM | ? | ?
Cc1c(CN2CCN(C(=O)C(C)C)CC2)sc2c(N3CCOCC3)nc(-c3cnc(N)nc3)nc12 | - | 0 | - | - | - | -
